Screening data deposited in PubChem by National Center for Advancing Translational Sciences (NCATS).
FLuc counter: firefly luciferase modulation, counter-screen for miR-21 project; actives 6.9% (n = 360,000); P08659; purified FLuc, Km substrates, luminescence inhibition; Potency, µM (doses to about 57.5 µM), for inactives: top-dose activity change, negative = inhibition, actives largely listed as inhibitors;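 also: plate controls were vehicle for no effect and reference inhibitor for full effect; nearly all actives have a fitted effect of over 55% in size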
Target sequence (P08659 whole entry, looked up): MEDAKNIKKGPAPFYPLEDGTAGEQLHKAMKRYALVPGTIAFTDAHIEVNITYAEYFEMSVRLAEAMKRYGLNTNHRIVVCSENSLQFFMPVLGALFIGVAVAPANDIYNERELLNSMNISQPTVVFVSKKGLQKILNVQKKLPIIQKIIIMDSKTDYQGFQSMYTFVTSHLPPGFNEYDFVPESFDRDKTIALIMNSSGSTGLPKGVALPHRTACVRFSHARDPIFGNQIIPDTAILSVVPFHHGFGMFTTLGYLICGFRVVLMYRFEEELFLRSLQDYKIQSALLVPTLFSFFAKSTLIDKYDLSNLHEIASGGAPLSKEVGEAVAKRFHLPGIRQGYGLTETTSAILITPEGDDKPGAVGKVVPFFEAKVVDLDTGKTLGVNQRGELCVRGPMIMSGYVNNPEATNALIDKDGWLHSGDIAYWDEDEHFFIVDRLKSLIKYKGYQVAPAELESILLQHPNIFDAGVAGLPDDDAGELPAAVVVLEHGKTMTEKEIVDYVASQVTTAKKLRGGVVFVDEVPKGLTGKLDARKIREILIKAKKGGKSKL
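Purified P. pyralis luciferase, 10 nM final, with Km-level 10 uM D-luciferin and 10 uM ATP in 50 mM Tris acetate pH 7.5, 10 mM Mg acetate, 0.01% Tween-20, 0.05% BSA; 6-point qHTS titration about 60 µM downward; luminescence read.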
SMN2 splice enh: enhancers of SMN2 splice variant expression | Potency, µM (highest dose often 46.1 µM), for inactives: top-dose activity change, positive = activation, hits mostly activators | actives 2.8% (n = 210,000) | AID 1458 | HEK293 SMN2-luciferase splicing reporter, luminescence, 30-36 h; also: % of control where 0% means no effect; nearly all actives have a fitted effect of over 55% in size
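qHTS luciferase splicing reporter: luminescence rises when SMN2 exon 7 is included in transfected HEK293 cells. Compound exposure lasted 30-36 h at 37C, with 4.5 mM final sodium butyrate as control, followed by a ONE-Glo read.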
ELG1 DNA repair: ELG1-dependent DNA repair inhibition; HEK293T ELG1-luciferase reporter, luminescence, 16 h; DNA damage induced by 5-fluorouridine; Potency, µM (highest dose often 46.1 µM), inactives show top-dose activity change, negative = inhibition, most hits filed as inhibitors; actives 2.3% (n = 330,000); AID 504467; also: % is scaled to controls: 0 for no effect and ±100 for the full control effect; nearly all actives have a fitted effect of over 55% in size
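Quantitative HTS, concentration-response format. 2,000 cells/well co-treated with 5-fluorouridine and compound, 16 hr in 5% CO2 at 37 °C; ONE-Glo luminescence read after 30 min.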
NPC1 prom act: activates the NPC1 promoter; Huh7 NPC1 promoter luciferase reporter, 24 h; Potency, µM (highest dose often 9.22 µM), without a hit: top-dose activation, actives largely listed as activators; actives 2.4% (n = 320,000); AID 485313; also: % of control where 0% means no effect; nearly all actives have a fitted effect of over 60% in size
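NPC1 promoter–luciferase Huh7 cells; 24 h compound; luminescence.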
ELG1 genotoxic: inducers of genotoxicity in HEK293T ELG1-luciferase cells; AID 504466; Potency, µM (titrated, usually from 46 µM), for inactives: top-dose activity change, positive = activation, actives largely listed as activators; HEK293T ELG1-luciferase reporter, luminescence, 16 h; actives 1.3% (n = 330,000); also: % of control where 0% means no effect; nearly all actives have a fitted effect of over 60% in size
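DMSO vehicle served as control against compound-treated ELG1-luciferase HEK293T cells; exposure lasted 16 hr at 37 °C and 5% CO2, followed by ONE-Glo luminescence detection after 30 min.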
Rab9 promoter act: activators of Rab9 promoter; Potency, µM (highest dose often 9.22 µM), for inactives: at the top dose activation, negative = inhibition, most hits filed as activators; actives 2.8% (n = 320,000); Huh7 Rab9 promoter-luciferase reporter, luminescence, 24 h; also: % of control where 0% means no effect; nearly all actives have a fitted effect of over 60% in size
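Huh7 reporter line, Rab9 promoter upstream of luciferase. Compound exposure 24 h at 37 °C in reduced-serum medium with 10% FBS. Read-out: luminescence.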
* = called active by the depositor; ? = inconclusive; . = no result given; [ ] = another dose, or the depositor's remark. In the library only some 9.3% were active in any assay of this set; here they are far more common. Calls follow the shape of the dose curve; as a rule, active = well fitted curve in the direction sought with a large enough effect; inconclusive = small, poorly fitted or top-dose-only effect, or another doubt; inactive = no such curve, though single readings can be large; an effect the other way counts as inactive or inconclusive. Potency is read from the fitted curve at half-maximal effect.

SMILES	FLuc counter	SMN2 splice enh	ELG1 DNA repair	NPC1 prom act	ELG1 genotoxic	Rab9 promoter act
CC(C(=O)NCc1ccccc1)n1cc([N+](=O)[O-])cn1 (stereo unspecified)	-2%	.	6%	1%	3%	3%
COc1cc(/C=N/NC(=O)c2sc3nc(C)cc(C)c3c2N)ccc1O	5.4µM*	.	0%	-3%	9%	-7%
C/C(=N\NC(=O)c1cccc(Br)c1)c1ccc(Br)cc1	0%	14%	20%	8%	9%	1%
Nc1nnc(CC(=O)N/N=C/c2cccc(OCCOc3ccccc3)c2)s1	4%	10µM*	?	?	0%	3.2µM*
CC1(C)CC(=O)C2=C(C1)N(c1ncn[nH]1)C(N)=C(C#N)C2c1ccccc1 (stereo unspecified)	-1%	-5%	10%	-10%	-2%	2%
CCCCNC(=S)Nc1ccc(-c2nc3ccc(C)cc3s2)cc1	1.7µM*	3.5µM*	?	3.5µM*	4.6µM*	2.8µM*
COc1ccc(OC)c2sc(N3CCc4ccccc4C3)nc12	12µM*	3%	18%	-1%	7%	24%
Nc1ncnc2c1nc(Br)n2C1O[C@H]2COP(=O)(O)O[C@@H]2C1O (stereo partly specified)	.	-24%	.	.	.	.
O=C(N/N=C/c1ccccn1)c1sc2ccccc2c1Cl	9.5µM*	.	?	-1%	?	-1%
O=C(Nc1ccc(CN2CCOCC2)cc1)c1ccco1	21µM*	.	?	2µM*	?	1.4µM*
Cc1cccc(N2CCN(CCCNC(=O)C3CCCN(c4ncnc5c4nc4n5CCCCC4)C3)CC2C)c1 (stereo unspecified)	-4%	.	12µM*	-8%	-16%	-13%
COc1cc(/C=C2/C(=O)N(c3cccc(Br)c3)N=C2C)cc(OC)c1O	17µM*	.	-1%	-3%	-3%	0%
O=c1c2ccccc2oc2nc(-c3ccco3)n(CCc3ccccc3)c(=O)c12	5%	-9%	15%	7%	1%	13%
COc1ccc(Cl)cc1C(=O)OCC(=O)N1CCCC(C)C1 (stereo unspecified)	.	.	?	.	0%	.
O=C1OC(c2ccccc2)=N/C1=C\N1CCCCC1	9.5µM*	?	?	2.8µM*	?	3.5µM*
Cc1ccc(NC(=O)C2CCCN(c3ncccn3)C2)cc1C (stereo unspecified)	17µM*	.	?	?	?	?
CCOC(=O)c1ccc(NC(=O)CCS(=O)(=O)c2cccc3nonc23)cc1	2%	.	-2%	-1%	?	5%
COc1ccc(NC(=O)c2coc(C)c2)cc1	24µM*	.	?	?	?	?
COc1cccc(NC(=O)NCCC2=CCCCC2)c1	15µM*	14µM*	?	3.5µM*	?	4.5µM*
C/C(=N\NC(=O)c1ccc(CN2CCOCC2)cc1)c1cccc([N+](=O)[O-])c1	0%	-24%	?	3%	-3%	-9%
CCCN1C(=O)c2cccc3c(N4CCCCC4)ccc(c23)C1=O	11µM*	6%[1.84 µM]	?	20%	?	?
COCn1c(-c2ccc(OC)c(OC)c2)nc2ccccc21	11µM*	20%	?	?	?	3.5µM*
Cc1ccc2c(c1)C(c1ccccc1)N(C(=O)c1c(F)cccc1Cl)CC(=O)N2 (stereo unspecified)	-1%	.	-4%	2%	-9%	-5%
O=C(Nc1nnc(C2CC2)s1)c1ccco1	?	30%	?	?	?	3.2µM*
CN(c1ccccc1)S(=O)(=O)c1cccc(C(=O)Nc2nccs2)c1	-6%	-33%	-13%	-4%	-6%	0%
SMILES	FLuc counter	SMN2 splice enh	ELG1 DNA repair	NPC1 prom act	ELG1 genotoxic	Rab9 promoter act
O=C(O)c1cc(N/N=C/c2ccc3c(c2)OCCO3)ccc1Cl	1.1µM*	0.32µM*	?	?	0.29µM*	?
Cc1cc(N2CCN(c3ccccc3)CC2)nc2ccccc12	15µM*	.	11%	11%	4%	14%
Cc1ccc(C2C(C#N)=C(N)Oc3cc(N)ccc32)cc1 (stereo unspecified)	-4%	.	-16%	-7%	-1%	5%
CCN(CC)c1ccc(NC(=O)Nc2ccc(C(C)=O)cc2)cc1	0%	10%	25%	1%	1%	4%
C/C(CC(=O)Nc1ccc(N(C)C)cc1)=N\NC(=O)c1ccc(Cl)cc1Cl	-18%	.	18%	-1%	8%	7%
CN(C)c1ccc(N=NS(=O)(=O)O)cc1	.	19%	.	.	.	.
Cc1ccc(C)c(S(=O)(=O)NC(C)C(=O)Nc2ccc(-c3nc4ccccc4s3)cc2)c1 (stereo unspecified)	7.6µM*	5%	?	3.5µM*	?	3.2µM*
CC1CCN(c2nnc(-c3cccs3)c3ccccc23)CC1	9.5µM*	-1%	9%	0%	6%	8%
C/C=C(/C)C(=O)Nc1cccc(C2=NOC3(C2)C[C@H](C(N)=O)N(C(=O)Cc2ccc([N+](=O)[O-])cc2)C3)c1 (stereo partly specified)	5%	.	-2%	-1%	5%	-1%
COC(=O)c1cc(S(=O)(=O)NCC2CCN(Cc3cc(C)ccc3C)CC2)cn1C	3%	.	5%	1%	-2%	-8%
O=C(Nc1ccccc1)OC1CC2CC1C1CCCC21 (stereo unspecified)	7.6µM*	.	?	?	?	2.5µM*
COc1ccc(N2CCN(C(=O)c3ccc(NS(=O)(=O)c4cccc(F)c4)cc3)CC2)cc1	?	6%	-24%	8%	10%	2%
COc1ccc(/C=N/NC(=O)c2cc[n+]([O-])cc2)cc1	?	.	18%	-3%	2%	-6%
Cc1oc(-c2ccccc2)nc1CNC(=O)NC1CCCCC1	-3%	.	.	.	.	.
COc1ccc(CNC(=O)C2CC(c3ccccc3[N+](=O)[O-])=NO2)cc1 (stereo unspecified)	?	-4%	?	15%	7%	5%
CCc1ccc(C(=O)CN2C(=O)NC3(CCOc4ccccc43)C2=O)s1 (stereo unspecified)	17µM*	.	0%	-3%	1%	1%
CCCOc1ccc(-c2cnc(N)s2)cc1	11µM*	18µM*	?	?	?	3.2µM*
CCOc1ccc(Nc2nc3ccccc3c3nnc(CC)n23)cc1	-4%	-13%	.	.	.	.
CCN1CCN(CCCNC(=O)c2ccc3c(c2)sc2nc(-c4ccc(C)cc4)cn23)CC1	-9%	.	.	.	.	.
O=c1ccc2c(OCCCCc3ccccc3)c3ccoc3cc2o1	.	-17%	.	-1%[46.1 µM]	.	2%[46.1 µM]
